SMN2 splice up: increases expression of the SMN2 splice variant; AID 1458; HEK293 SMN2-luciferase splicing reporter, luminescence, 30-36 h; actives 2.8% (n = 210,000); Potency, µM (series often up to 46.1 µM), for inactives: at the highest dose activity change, positive = activation, hits mostly activators; further: % of control where 0% means no effect; nearly all actives have a fitted effect of over 55% in size
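HEK293 cells carry an SMN2 […]–luciferase reporter in which exon 7 inclusion puts luciferase in frame. Cells were plated 10-12 h before compound addition, then incubated 30-36 h at 37C. ONE-Glo luminescence was read; sodium butyrate at 4.5 mM final served as control.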
Rab9 prom act: activates the Rab9 promoter; actives 2.8% (n = 320,000); Potency, µM (top dose mostly 9.22 µM), inactives show at the highest dose activation, negative = inhibition, hits mostly activators; Huh7 Rab9 promoter-luciferase reporter, luminescence, 24 h; further: % of control where 0% means no effect; nearly all actives have a fitted effect of over 60% in size
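Luminescence from Amplite-detected luciferase (10 minutes, ambient) reports Rab9 promoter activation. Before that, stable Rab9-luciferase Huh7 cells (1500/well, reduced-serum OP-MEM I plus 10% FBS) were exposed to compound for 24 hours at 37C.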
ELG1 genotoxic: induces genotoxicity in HEK293T cells with luciferase-tagged ELG1 | HEK293T ELG1-luciferase reporter, luminescence, 16 h | Potency, µM (doses to about 46 µM), for the others: at the top dose activity change, positive = activation, usual class: activators | actives 1.3% (n = 330,000) | AID 504466; further: % of control where 0% means no effect; nearly all actives have a fitted effect of over 60% in size
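Screening used a luciferase reporter fused to human ELG1 in HEK293T cells. Luminescence was read on a CCD plate imager after 16 hr exposure and 30 min ONE-Glo incubation.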
NPC1 promoter act: activates the NPC1 promoter; Huh7 NPC1 promoter luciferase reporter, 24 h; Potency, µM (doses to about 9.22 µM), for the others: at the highest dose activation, hits mostly activators; actives 2.4% (n = 320,000); AID 485313; further: % of control where 0% means no effect; nearly all actives have a fitted effect of over 60% in size
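Quantitative HTS used a cell-based reporter: Huh7 cells stably bearing the NPC1 promoter upstream of luciferase were treated with compounds for 24 h, and promoter activation was read as luminescence.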
FLuc modulator: firefly luciferase modulation, counter-screen for miR-21 project; P08659; purified FLuc, Km substrates, luminescence inhibition; AID 588342; actives 6.9% (n = 360,000); Potency, µM (doses to about 57.5 µM), inactives show at the top dose activity change, negative = inhibition, hits mostly inhibitors;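 further: plate controls were vehicle for no effect and reference inhibitor for full effect; nearly all actives have a fitted effect of over 55% in size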
Target sequence (P08659 whole entry, looked up): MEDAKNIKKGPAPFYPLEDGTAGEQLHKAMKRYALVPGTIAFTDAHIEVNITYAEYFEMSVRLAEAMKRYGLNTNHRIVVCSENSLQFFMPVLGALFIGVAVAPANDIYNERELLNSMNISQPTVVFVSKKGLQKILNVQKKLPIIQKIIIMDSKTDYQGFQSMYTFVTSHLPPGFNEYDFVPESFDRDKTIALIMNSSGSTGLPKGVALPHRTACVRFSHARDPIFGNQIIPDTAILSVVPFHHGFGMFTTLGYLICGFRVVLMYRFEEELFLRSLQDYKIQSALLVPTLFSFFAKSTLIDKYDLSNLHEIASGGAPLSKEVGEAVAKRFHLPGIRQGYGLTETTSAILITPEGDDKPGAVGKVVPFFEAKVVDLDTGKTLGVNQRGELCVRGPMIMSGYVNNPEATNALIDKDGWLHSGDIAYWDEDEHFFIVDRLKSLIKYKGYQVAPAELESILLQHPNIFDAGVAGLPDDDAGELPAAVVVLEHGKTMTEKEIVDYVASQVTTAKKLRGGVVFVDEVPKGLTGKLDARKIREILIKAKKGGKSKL
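Biochemical qHTS of compounds, final roughly 60 µM downward over six points, against 10 nM purified firefly luciferase using Km concentrations of substrates (10 uM D-luciferin, 10 uM ATP) in Tris acetate pH 7.5 buffer; luminescence output.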
An asterisk follows results filed as active; ? = inconclusive; · = no result given; [ ] = remark or other dose. Shown are actives, neighbours in structure and some others; about 7.4% of the full set was active somewhere. The call rests on the fitted dose curve; in most records, active means well fitted curve in the direction sought with a large enough effect; inconclusive means small, poorly fitted or top-dose-only effect, or another doubt; inactive means no such curve, though single readings can be large; an effect the other way counts as inactive or inconclusive. Potency means the concentration at half of the fitted maximal effect.

SMILES	SMN2 splice up	Rab9 prom act	ELG1 genotoxic	NPC1 promoter act	FLuc modulator
Cc1onc(-c2ccccc2)c1C(=O)Nc1nc(-c2cc(F)ccc2F)cs1	11%	-2%	?	-3%	?
Cc1cc(Br)cc2c1N(Cc1ccccc1OC(C)C)C(=O)C2=O	0%	·	·	·	?
CN(C)c1ccc(CN(CC2CCCO2)C(=O)COc2ccc(Cl)cc2)cc1 (configuration not stated)	-6%	·	·	·	-2%
O=C(Cn1nc(-c2ccccc2)c2cnc3ccc(F)cc3c21)NC1CCCC1	·	·	·	·	1%
C/C(=N/NC(=O)c1cnccn1)c1cccs1	8.9µM*	?	?	2µM*	15µM*
O=C(O)c1cc(N2N=C(C(F)(F)F)/C(=C/C=C/c3ccco3)C2=O)ccc1Cl	·	-3%	-2%	-4%	24µM*
Nc1ccc(C#Cc2ccccc2)cc1	24%	30%	?	22%	15µM*
CCOc1ccc(C(=O)CSCCC(=O)O)cc1	1%	-3%	16%	-4%	6µM*
CC#CCN1c2ccccc2[C@]23C[C@@H](C(=O)OC)N(S(=O)(=O)c4c(C)noc4C)C2=NC(C(=O)OC)=C(C(=O)OC)[C@H]13	22%[9.22 µM]	·	·	·	·
COc1ccc(CCNC(=O)CSc2nc3nc(C)c(Cc4ccc(C)cc4)c(C)n3n2)cc1OC	·	·	·	·	-4%
O=c1[nH]cnc2scc(C3COc4ccccc4O3)c12 (configuration not stated)	-8%	17%	5%	9%	?
CCN(CC)C(=O)CCCSc1nnc(Nc2ccccc2F)s1	·	1.8µM*	17%	?	17µM*
COC(=O)[C@@H]1[C@@H](C)N(CCc2cc(OC)c(OC)c(OC)c2)C(=O)N[C@H]1c1ccccc1	-2%[9.22 µM]	·	·	·	·
CCn1cc(C(=O)OCC(=O)Nc2cc(Cl)ccc2OC)c(=O)c2ccc(C)nc21	-3%	·	·	·	3%
Cc1ccc(C(=O)NCCCc2ccccc2)s1	13µM*	?	?	4µM*	21µM*
Cc1nnc(SCC(=O)Nc2ccc3[nH]c(=O)[nH]c3c2)s1	·	-12%	0%	-2%	4%
COc1ccc(N2CC(O)=C(c3nc(-c4ccccc4)cs3)C2=N)cc1	·	-3%	-2%	3%	-4%
O=S(=O)(Nc1cccc(-c2ccc(N3CCCCC3)nn2)c1)c1ccc(Cl)s1	·	·	·	·	1.2µM*
NS(=O)(=O)c1ccc(N/N=C/c2ccc3c(c2)OCO3)c([N+](=O)[O-])c1	-2%	3%	5%	2%	-5%
COc1ccc(Br)cc1CNC(=O)CCCn1c(=O)c2cccn2c2cccnc21	·	·	·	·	-1%
O=C(CSc1oc(-c2ccco2)nc1S(=O)(=O)c1ccc(Br)cc1)c1ccc(Cl)cc1	4%	·	·	·	0%
CCN(c1ccc(NC(=O)COC(=O)c2cccs2)cc1)C(C)C	?	13%	0%	-1%	8.5µM*
CCNS(=O)(=O)c1ccc(C)cc1	0%	·	·	·	·
CCOc1ccc(NC(=O)Cn2c(=O)n(CCC(=O)NCCc3ccccc3)c(=O)c3ccccc32)cc1	-6%	·	·	·	3%
Cc1ccc(Nc2ccc(-n3ccnc3)nn2)cc1C	-2%	-5%	3%	-3%	17µM*
SMILES	SMN2 splice up	Rab9 prom act	ELG1 genotoxic	NPC1 promoter act	FLuc modulator
CCOc1ccc(CCNC(=O)c2ccc(CSCc3ccccc3C)o2)cc1OCC	·	·	·	·	-12%
CCC1CCC(C(=O)NC(C(=O)Nc2ccc3c(c2)OCCO3)C(C)C)CC1 (configuration not stated)	11%	23%	16µM*	15%	?
Cc1cc2nc(-c3ccc(SCc4ccccn4)nc3)[nH]c2cc1C	-19%	2.5µM*	-9%	?	5.4µM*
NC(=O)C(=O)N/N=C1\CCc2ccccc21	13µM*	21%	?	7%	11µM*
Cn1c(NC(=O)c2cccc(Cn3cc(Cl)cn3)c2)nc2ccccc21	13µM*	2.2µM*	10µM*	2.2µM*	19µM*
O=C(O)Cn1nc(N2CCN(c3ccccc3)CC2)ccc1=O	8%	·	·	·	4%
CC(N)(C(=O)O)c1ccc(S(=O)(=O)O)cc1 (configuration not stated)	16%	·	·	·	·
COc1ccc(-c2csc(/C(C#N)=C\c3ccc(O)c([N+](=O)[O-])c3)n2)cc1OC	·	-1%	-6%	7%	15µM*
CCSc1nsc(NC(=O)Nc2ccc(F)cc2F)n1	·	?	6%	?	5.4µM*
COc1cccc(NC(=O)c2oc3ccccc3c2NC(=O)c2ccc(F)c(F)c2)c1	-8%	·	·	·	4%
O=C(CCN1CCc2ccccc21)c1ccc2c(c1)OCCO2	-5%	?	14%	?	8.5µM*
CCn1nc(-c2ccccc2)c(-c2ccccc2)c(C(=O)Nc2nc(C)c(C(C)=O)s2)c1=O	-7%	·	·	·	?
Cc1cc(NC(=O)c2ccccc2)sc1C	11µM*	·	·	·	3.4µM*
Cc1ccc(NC(=O)c2ccc3c(c2)NC(=O)c2ccccc2S3)c(Cl)c1	-39%	·	·	·	-3%
CC(C)CCN(Cc1ccco1)C(=O)c1cc2c(Cl)nc3ccccc3c2s1	-10%	·	·	·	-2%
Cc1ccccc1OCC(=O)N/N=C/c1c(C)nn(-c2ccccc2)c1Cl	17%	-8%	0%	-6%	?
O=C(Nc1ccc(-c2nc3cccnc3s2)cc1)c1ccc(Cl)nc1	·	0.71µM*	10%	0.89µM*	?
COC(=O)Cc1c(C)c2ccc(OCC(C)=O)c(C)c2oc1=O	13µM*	?	9.2µM*	?	?
O=C(CCNC(=O)c1ccc(Br)cc1)Nc1nccs1	-5%	12%	1%	1%	-16%
CCc1nnc(NC(=O)CSc2ccc(-c3ccc(-n4cccn4)cc3)nn2)s1	·	2.5µM*	5.8µM*	?	1.2µM*
CCCC(C)NC(=O)c1ccc(-c2ccccc2)cc1 (configuration not stated)	·	1.8µM*	?	?	?
COC(=O)[C@@]1(Cc2ccccc2)[C@H]2c3cc(C(=O)N(C)C)n(CCO)c3C[C@H]2CN1C(=O)c1ccccc1	5%	·	·	·	·
Cc1ccc(C)c(Cn2c(-c3cccs3)nc3ccccc32)c1	-12%	·	·	·	-11%
O=C(NCc1cccs1)Nc1ccc2c(c1)OCO2	14µM*	3.5µM*	?	?	17µM*
Cc1ccc(-c2csc3nc(C)n(N)c(=O)c23)o1	4%	?	16µM*	?	?
C/C(=N\Nc1nc(C)cc(C)n1)c1ccc(N2CCOCC2)cc1	-11%	-13%	-7%	-10%	-14%
CCCC(=O)N1CCN(c2nc3ccc(Br)cc3s2)CC1	·	?	12%	29%	21µM*
O=C(CSc1nc2ccccc2nc1Cc1ccccc1F)Nc1cccc(C(F)(F)F)c1	-2%	·	·	·	7%
Cc1ccc(F)cc1NC(=O)CCc1c(C)nn(-c2ccc(N3CCCCC3)nn2)c1C	·	30%	8%	?	11µM*

Source: PubChem
